Inhibition data for twelve molecules are collected here from ChEMBL document CHEMBL3433997, “St. Jude Leishmania screening dataset” (2016).

Common to all, as to type: functional
Test [1] has as its target Solute carrier family 2, facilitated glucose transporter member 1 (Homo sapiens) (UniProt P11166). Put plainly: ST_JUDE_LEISH: Cytotoxicity at 2uM final concentration against transgenic Leishmania Mexicana promastigotes LmGLUT1 that are glucose transport deficient and complemented with the human glucose transporter GLUT1. Activity is measured by DNA content using SYBR green in vitro.

The target of test [2] is Hexose transporter 1 (Plasmodium falciparum) (UniProt O97467). Put plainly: ST_JUDE_LEISH: Cytotoxicity at 2uM final concentration against transgenic Leishmania Mexicana promastigotes LmPfHT that are glucose transport deficient and complemented with the Plasmodium falciparum hexose transporter. Activity is measured by DNA content using SYBR green in vitro.
The target in test [3] is Glucose transporter (Leishmania mexicana) (UniProt O61059). Put plainly: ST_JUDE_LEISH: Cytotoxicity at 2uM final concentration against transgenic Leishmania Mexicana promastigotes LmGT2 that are glucose transport deficient and complemented with the L. Mexicana glucose transporter 2. Activity is measured by DNA content using SYBR green in vitro.

Chain of Solute carrier family 2, facilitated glucose transporter member 1 (Homo sapiens) (P11166 whole entry): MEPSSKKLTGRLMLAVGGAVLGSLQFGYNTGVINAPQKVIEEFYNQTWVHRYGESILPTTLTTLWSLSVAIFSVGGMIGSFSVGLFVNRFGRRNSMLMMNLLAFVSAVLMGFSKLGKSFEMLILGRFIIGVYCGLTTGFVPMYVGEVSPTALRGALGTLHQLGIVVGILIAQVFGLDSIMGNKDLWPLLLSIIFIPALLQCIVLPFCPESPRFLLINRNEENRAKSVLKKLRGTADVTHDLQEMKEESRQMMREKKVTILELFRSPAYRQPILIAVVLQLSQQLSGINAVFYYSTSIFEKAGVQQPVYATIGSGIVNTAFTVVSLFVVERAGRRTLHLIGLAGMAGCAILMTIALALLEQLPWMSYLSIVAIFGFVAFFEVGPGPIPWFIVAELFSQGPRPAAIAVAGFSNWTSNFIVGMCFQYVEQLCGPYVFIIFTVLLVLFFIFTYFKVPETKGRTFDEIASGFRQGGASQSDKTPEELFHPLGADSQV

For orientation: inhibition means the change of the read-out against control, counted positive when it falls. For the molecule `CC(CN(C)C)C(=O)Nc1ccc(-c2cccc(-c3nc4ccccc4[nH]3)c2)cc1` (stereo unspecified), the inhibition in test [1] was determined as 5.14%; in test [2] it was 4.81%; in test [3], 8.05%.

Consider `CC(=O)Nc1ncc(C(=O)Nc2cccc(-c3cccc(-c4nc5cc(C(F)(F)F)ccc5[nH]4)c3)c2)s1`, for which the results for the inhibition in test [1], in test [2] and in test [3] were -1.12%, 0.35% and 0.3%, respectively.

Regarding `COc1nc2c(CCN3CC[C@H](NCc4cc(C#N)c5c(c4)CCO5)[C@H](O)C3)ccnc2cc1F`, the results for the inhibition in test [1], in test [2] and in test [3] were 8.01%, 8.15% and 0.58%, respectively.

As for `COC(=O)c1cccc(NC(=O)NC2CCN(c3ccnc(Nc4ccc(OC)cc4)n3)C2)c1` (stereo unspecified), the inhibition was found to be 0.29% in test [1], 0.86% in test [2] and 0.1% in test [3].

Take `Cc1cc(N[C@@H](CC(C)C)C(=O)NCCCOC(C)C)nc(NCCc2ccc(F)cc2)n1`: the inhibition in test [1] is 2.71%; in test [2] it was 1.92%; in test [3], 0.62%.

Regarding `O=C(Nc1ccc(-c2cncc(NCCCN3CCCC3)c2)cc1)c1ccccc1`, the inhibition in test [1] worked out at 1.36%; in test [2], 1.48%; in test [3], 1.55%.

For `CC(C)CNCc1ccc(-c2ccc(CN(CCCN3CCN(C)CC3)C(=O)CCC3CCCC3)cc2)cc1`, the inhibition came out at 55.1% in test [1], 52% in test [2] and 3.97% in test [3].

For the molecule `C[C@@H](COc1ccc(-c2ccccc2)cc1)CON1C(N)=NC(N)=NC1(C)C`, the inhibition amounted to 69.6% in test [1], 76.5% in test [2] and 50.3% in test [3].

Take `COc1ccc(CCNCc2cc3c(C(C)(C)C)nn(-c4ccc(Cl)cc4)c3[nH]c2=O)cc1OC`: the inhibition in test [1] is -2.79%; in test [2] it was -2.78%; in test [3] it was -5.42%.

`COc1ccc2nccc(N(C)CC3(O)CCN(CCc4ccc5c(c4)NC(=O)CS5)CC3)c2n1`: the inhibition in test [1] is 6.99%; in test [2], 6.89%; in test [3], 6.32%.

Consider `COc1ccc2nc(N(CCCn3ccnc3)C(=O)C=Cc3cccs3)sc2c1`, for which the inhibition in test [1] is 3.73%; in test [2], 3.16%; in test [3] it was -2.84%.

For the molecule `COc1cc(C(=O)NCCCN2CCN(c3cc(Cl)ccc3OC)CC2)ccc1-c1nc2cc(Cl)c(Cl)cc2[nH]1`, the inhibition in test [1] was 6.79%; in test [2], 6.15%; in test [3], 5.03%.
